Structures are written as SMILES. About 1,000 (0.29%) of roughly 340,000 compounds were called active. These entries were drawn from the full list. Potency and affinity values are given separately. A number with no mark means an inactive call. No stated cut-off is given here; in the data, inconclusive means inhibition above about 27% without an active follow-up result; inactive means below that.

A short description of this assay: NS1A inhibition, H1N1 influenza, cell based functional assay (AID 504329). To be noted: percent inhibition, at 12.5 µM, stronger effect = higher value.
Take `O=C(Nc1cccc(-n2cnnn2)c1)c1ccc(C(F)(F)F)cc1`: the inhibition was -1.71%.
In the case of `Cc1ccc(S(=O)(=O)c2nc(N3CCOCC3)sc2Cl)cc1`, the inhibition was -3.55%.
For the molecule `CC(=O)Nc1ccc(N2N=C(C)C(N=Nc3ccccc3)C2=O)cc1` (stereo unspecified), the inhibition is 22.2%.
`CC1=NN(c2ccccc2)C(=O)C1N=Nc1ccc(S(N)(=O)=O)cc1` (stereo unspecified): the inhibition was 1.05%.
As to `CC1=NN(c2ccccc2)C(=O)C1N=Nc1ccccc1` (stereo unspecified), the inhibition is -6.95%.
On to `CC1=NN(c2ccccc2)C(=O)C1N=Nc1cccc(O)c1` (stereo unspecified), for which the inhibition was 0.04%.
In the case of `COc1ccc(N2CCN(c3nc4c(C)cccn4c(=O)c3C=C(C#N)C#N)CC2)cc1` it was -22.9%.
Regarding `O=C(NNC(=O)c1cccs1)c1ccncc1`, the inhibition is -2.62%.
For `COc1ccc([C@H]2CC(=O)C=C(c3cccc4c3sc3ccccc34)C2)cc1OC`, the inhibition is 7.03%.
On to `Nc1nc(NC(=O)c2ccccc2)nn1-c1ccccc1`, for which the inhibition was -6.76%.
In the case of `Nc1nc(NC(=O)c2ccco2)nn1-c1ccccc1`, the inhibition is 5.18%.
For `CCCc1cc(N2CCCC(C(=O)NCC)C2)n2ncnc2n1` (stereo unspecified) the value was -10%; for `NC(=O)C1(N2CCCCC2)CCN(c2ccc3nnc(-c4ccccc4)n3n2)CC1`, -13.3%.
With `Cc1cc2ccccn2c1C(=O)c1cccc([N+](=O)[O-])c1`, the inhibition was 4.98%.
With `COC(=O)c1cc(C(=O)c2c(C)cc3ccccn23)cc([N+](=O)[O-])c1`, the inhibition is 16.9%.
Turning to `O=C(NCCC1=CCCCC1)C(=O)NCCc1ccc(Cl)cc1`, the inhibition was 1.14%.
In the case of `C=CC[C@@H](CC(=O)N[C@@H](CO)Cc1ccccc1)C(=O)N[C@H](C)COC(=O)[C@@H](CC=C)Cc1ccc(F)cc1` it was -3.08%.
For `COc1ccc(/C(=N/Nc2ncnc3ccccc23)C(=O)O)cc1`, the inhibition was 5.64%.
For the molecule `CCOC(=O)/C(=N\Nc1ncnc2ccccc12)c1ccc(C)cc1`, the inhibition was 12.6%.
Consider `O=C(NCc1ccccn1)Nc1cc(Cl)ccc1Cl`, for which the inhibition is -13.2%.
As to `COc1ccc(CNC(=O)Cn2cc(C(F)(F)F)ccc2=O)cc1`, the inhibition was -8.07%.
For `CN(C)c1ccc(/C=C2\C(=O)NC(=O)N(Cc3ccc(F)cc3)C2=O)cc1` the value was -0.15%.
As to `CN(C)c1ccc(C=C2C(=O)OC(C)(C)OC2=O)cc1`, the inhibition is 0.66%.
Turning to `COc1ccc(/C=C2/C(=O)N(Cc3ccccc3)N=C2C)cc1`, the inhibition is -0.08%.
For the molecule `CC1=NN(CCC#N)C(=O)/C1=C/c1ccc(N(C)C)cc1`, the inhibition is 18.1%.
For `COc1ccc(CCC(=O)OCC(=O)Nc2ccccc2OC(F)F)cc1OC` the value was -3.13%.

Usually inhibition stands for the drop in the measured response relative to a control, in per cent.

(Values after PubChem BioAssay AID504329 (Southern Research Specialized Biocontainment Screening …, 2011).)
